This note sets out measurements from PubChem BioAssay AID651965 (National Center for Advancing Translational Sciences (NCATS), 2013).

The campaign covered roughly 340,000 compounds. About 6,400 (1.9%) were called active. A call without a number means that no potency is given here. About 4% were inconclusive and are not listed. The sample holds actives, similar compounds and a random draw of the others, so the mix is not that of the screen. Calls come from the whole dose curve; as a rule, active = well fitted falling curve with a large enough effect; inconclusive = small, poorly fitted or top-dose-only effect; inactive = no such curve, though single readings can be large or run the other way.

ATP-dependent Clp protease proteolytic subunit (Bacillus subtilis (strain 168)), sequence (P80244 whole entry, looked up): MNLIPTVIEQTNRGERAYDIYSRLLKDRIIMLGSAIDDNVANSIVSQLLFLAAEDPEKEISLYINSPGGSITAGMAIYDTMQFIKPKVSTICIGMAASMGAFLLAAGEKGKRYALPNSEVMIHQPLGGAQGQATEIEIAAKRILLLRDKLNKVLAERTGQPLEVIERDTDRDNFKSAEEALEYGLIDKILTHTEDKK

This test concerns the target ATP-dependent Clp protease proteolytic subunit (Bacillus subtilis (strain 168)) (UniProt P80244). Briefly: qHTS Assay for Activators of ClpP. Note: the source files actives as falling curves though it sought activators and does not explain the sign; nearly all actives have a fitted effect of over 65% in size. The settings on record: purified B. subtilis ClpP, FRET peptide cleavage, 20 min; series mostly up to 57.5 µM. From the text:
The Clp protease proteolytic subunit (ClpP) is the core unit of the Clp complex belonging to the peptidase family S14 that hydrolyzes protein into small peptides in the presence of ATP and magnesium. It is ubiquitously expressed and is the major protease in bacteria. […] Unlike common antibiotics that simply interfere with the essential enzyme activity, ADEP binding activates the ClpP core in the absence of the regulatory Clp-ATPases leading to uncontrolled proteolysis and eventually cell death. Activators binding to the docking site on ClpP can also block formation of the ClpXP and ClpA/C-P holoenzyme complexes interfering with the normal biological functions of ClpP and thus have the potential to become new anti-microbials.
To identify activators of ClpP, a FRET based quenching reversal assay was developed using a purified B. subtilis ClpP and a decapeptide substrate (FRET-FV). The FRET-FV is tagged with a fluorescent molecule amino benzoic acid (donor) at the N-terminus and a nitrotyrosine quencher (acceptor) at the C-terminus. FRET-FV cleaves upon activation of ClpP with ADEP treatement and reverses the quenching effect of the nitrotyrosine causing an increase in fluorescence emission signal at 430nm. This assay was used to screen the Molecular Libraries Small Molecule Repository (MLSMR).
NIH Molecular Libraries Probe Production Centers Network [MLPCN]
NIH Chemical Genomics Center [NCGC]
Assay Submitter (PI): Michael Maurizi, National Cancer Institute
Two and a half microL/well of purified enzyme solution (final concentrations 10 microg/mL B. subtilis ClpP in 100 mM Tris/HCl pH8, 100 mM KCl, 0.05% low protease BSA, 2.5% glycerol, 0.01% Tween-20 buffer) was dispensed into 1536-well assay plates (Greiner, black solid, medium-binding plates) with Aurora Discovery BioRAPTR Flying Reagent Dispenser (FRD, Beckton-Dickenson). Compound solution (23 nL) was transferred to the assay plate using Kalypsys pin tool equipped with a 1536-pin tool. […] FRET signals at time 0 and after 20 min room temperature incubation were obtained using the PerkinElmer Envision plate reader with 320nm excitation and 430nm emission filters. Delta FRET value (Time 20 - Time 0) was calculated and normalized to the delta FRET value of positive control ADEP (5.8 microM final concentration) and negative control DMSO and no enzyme wells.
Consider `CCCCCCCNc1ccc(/C=C/c2ccnc3ccccc23)cc1`, for which the Potency entry was “inactive”.
Turning to `COc1cccc(S(=O)(=O)NCc2ccc(C(=O)NCc3ccccn3)cc2)c1`, the Potency result was “inactive”.
As for `O=[N+]([O-])c1cccc2ncccc12`, the Potency entry is “inactive”.
The same measure for `COC(=O)[C@]12CCCCC=C1N(CCC1=CCCCC1)C(=O)[C@H](CC(=O)N1CCSCC1)C2`: “inactive”; for `CC(C)NC(=O)C1(C)CCCCCN1C(=O)c1ccc(-c2ccccc2)cc1` (centres undefined): “inactive”.
In the case of `O=C1NC[C@H](CCCCN2CCN(CCc3ccccc3)C(=O)C2=O)N(CC2CCCCC2)C1=O`, the Potency result is “inactive”.
The same measure for `COc1ccc(NC(=O)CCCOc2ccc(C(C)=O)cc2)cc1S(=O)(=O)N1CCCCC1`: “inactive”.
Consider `Cc1nc(NCc2ccccc2)c(C(N)=O)c2c1COC(C)(C)C2`, for which the Potency is 22.4 µM (active).
As for `CCCNC(=O)C1(C)CCN(C(=O)c2cc(F)ccc2C)C1` (centres undefined), the Potency entry is “inactive”.
Regarding `c1ccc(-n2nc3ccccc3n2)cc1`, the Potency was 25.1 µM (active).
The same measure for `Cc1cc(Br)cn2c(Cc3ccsc3)c(-c3ccc(C#N)cc3)nc12`: “inactive”.
`CC(C)(C)c1cc(=O)n2c(nc3ccccc32)[nH]1`: the Potency is 15.8 µM (active).
On to `CCOC(=O)c1cc2c(n(-c3ccc(C)cc3)c1=O)CCCC2=O`, for which the Potency was 31.6 µM (active).
As to `CCN(CC)CCn1c(N)c(S(=O)(=O)c2ccccc2)c2nc3ccccc3nc21`, the Potency entry was “inactive”.
With `CCOC(=O)C1(C)CCCN(C(=O)c2ccc(F)c(Cl)c2)C1` (centres undefined), the Potency result is “inactive”.
The same measure for `COc1ccccc1CNC(=O)c1cc(-c2cc(F)ccc2OC)n[nH]1`: “inactive”.
With `O=C(COc1coc(CN2CCN(c3ccccc3F)CC2)cc1=O)N1CCc2ccccc21`, the Potency entry was “inactive”.
Consider `OCC(O)C(O)C(O)C(O)C=Nc1ccc(/C=C/c2ccnc3ccccc23)cc1` (centres undefined), for which the Potency entry is “inactive”.
On to `O=C(Nc1ccc2c(c1)OCCO2)C(C1CC1)N1CCC(Cc2ccccc2)CC1` (centres undefined), for which the Potency result was “inactive”.
On to `CCN(CC)C(=O)C1=C(C)N(Cc2ccc(C(C)(C)C)cc2)C(=O)C(CC(=O)NCc2cccc3ccccc23)C1` (centres undefined), for which the Potency entry was “inactive”.
The same measure for `O=C(/C=C/c1cccs1)NCc1cccnc1`: 35.5 µM (active).
As to `OCC1OC(n2cnc3c(N4CCCC4)ncnc32)C(O)C1O` (centres undefined), the Potency entry was “inactive”.
`CC1(C(=O)NCc2cccc3ccccc23)CCN1Cc1ccc(-c2ccccc2)o1` (centres undefined): the Potency result was “inactive”.
Consider `Cn1c(=O)n(Cc2ccco2)c(=N)c2c3c(sc21)CCCC3`, for which the Potency result was “inactive”.
The same measure for `CC(C)c1cc(Cn2c3ccccc3c(=O)n2C(C)Cn2cc(C3CC3)nn2)on1` (centres undefined): “inactive”.
To `O=C(NCc1ccccn1)c1cc2ccccc2oc1=O` belongs 31.6 µM (active).
With `CCc1cc(=O)oc2cc(C)cc(OC(C)C(=O)O)c12` (centres undefined), the Potency is 3.55 µM (active).
For `CCC(=O)Nc1cccc(-c2nc3cc(C)ccc3o2)c1`, the Potency entry is “inactive”.
As to `CCOc1cc(-c2nc3cc(C)ccn3c2NCC2CCCO2)ccc1O` (centres undefined), the Potency is 28.2 µM (active).
The same measure for `COc1ccccc1C(=O)Nc1ccc(NC(=O)c2ccco2)c(C)c1`: “inactive”; for `COc1ccc(NC(=O)C2(C)Cc3c(-c4cccc(NC(C)=O)c4)ccnc3O2)cc1OC` (centres undefined): “inactive”.
For the compound `Cc1ccc(C)c(C(O)c2ncc(-c3cccc4ccccc34)[nH]2)c1` (centres undefined), the Potency result was “inactive”.
With `CCc1ccc(Oc2coc3cc(OC(=O)c4cc5ccccc5oc4=O)ccc3c2=O)cc1`, the Potency entry was “inactive”.
For the compound `O=C(Cc1ccc(Cl)cc1)Nc1ccc2nn(-c3ccc(Cl)cc3)nc2c1`, the Potency entry was “inactive”.
Take `O=C(Nc1ccc(F)cc1)C(CCc1ccccc1)N1CCN(CC(=O)N2CCCC2)CC1` (centres undefined): the Potency entry was “inactive”.
With `COc1cc(OC)c(/C=C/c2ccnc3ccccc23)c(OC)c1`, the Potency result was “inactive”.
Consider `CC1(C(=O)NS(=O)(=O)c2cccc(F)c2)CCN1C(=O)c1cccc2ccccc12` (centres undefined), for which the Potency result was “inactive”.
For the compound `CCOc1ccc(CCN2C(=O)C(=O)N([C@@H](Cc3ccc(O)cc3)CN3CCC[C@H]3CN3C(=O)C(=O)NC[C@@H]3CC(C)C)C[C@@H]2Cc2ccccc2)cc1`, the Potency result was “inactive”.
The same measure for `O=C(CCCn1c(=O)[nH]c2cc(Cl)ccc2c1=O)NCCN1CCN(c2ccccc2)CC1`: “inactive”; for `O=C(NCCCN1CCOCC1)c1cnn2c(-c3ccccc3)cc(-c3ccccc3)nc12`: 15.8 µM (active).
Regarding `Clc1cccc[n+]1CCCC[n+]1ccccc1Cl`, the Potency entry was “inactive”.
To `COc1ccc2c(C)c(CCC(=O)NCc3ccc(OC)c(OC)c3)c(=O)oc2c1` belongs “inactive”; to `O=C(CSc1nc(Nc2ccc(F)c(F)c2)c2ccccc2n1)c1ccc(Cl)cc1`, “inactive”.
On to `CC1(C(=O)Nc2ccc3c(c2)OCCO3)CSCC(=O)N1CCOc1ccccc1` (centres undefined), for which the Potency entry is “inactive”.
As for `Nc1nc2cc(Cl)ccc2n1N`, the Potency entry is “inactive”.
Take `CCC(CC)C(C(=O)NC1CCCC1)N1CCN(c2cc(C)nc3ccccc23)CC1` (centres undefined): the Potency result is “inactive”.
To `Oc1ccc(Br)cc1C1C=C(c2ccc3c(c2)OCO3)NC(c2ccc(Cl)cc2)N1` (centres undefined) belongs “inactive”.
To `COc1ccc2oc(=O)c(C(=O)N3CCCc4ccccc43)cc2c1` belongs “inactive”; to `COC(=O)Cc1cc(=O)oc2c(C)c(O)ccc12`, 15.8 µM (active).
`Cc1c(CCO)sc[n+]1CC(=O)c1ccc2ccccc2c1`: the Potency result is “inactive”.
Take `CCc1nc2ccc(C(=O)N3CCC(O)(Cc4ccccc4)CC3)cn2c1N(C)C(=O)Cc1ccccc1`: the Potency entry was “inactive”.
For `Cc1c(C)n(Cc2ccc(Cl)cc2)c2ccc(C(=O)NCCc3ccc(S(N)(=O)=O)cc3)cc12`, the Potency is 14.1 µM (active).
In the case of `CCN(CC)c1ccc(/C=C/c2c(C)cnc3ccc(C)cc23)cc1`, the Potency entry is “inactive”.
Turning to `COC(=O)[C@]12CCCCC=C1N(Cc1ccc3c(c1)OCO3)C(=O)[C@H](CC(=O)N1CCOCC1)C2`, the Potency entry is “inactive”.
Consider `Cc1cc(C)c(S(=O)(=O)NN=C2c3ccccc3[C@H]3Cc4csc[n+]4[C@@H]23)c(C)c1`, for which the Potency result is “inactive”.
As to `CCOC(=O)c1ccn(S(=O)(=O)c2ccc(C)cc2)c1-c1ccccc1`, the Potency entry was “inactive”.
On to `CCOC(=O)C1CCCN(C(=O)c2ccc(N(C)C)cc2)CC1` (centres undefined), for which the Potency result was “inactive”.
Regarding `C=CCn1c(-c2sc(-c3ccccc3)nc2C)n[nH]c1=S`, the Potency entry is “inactive”.
On to `Cc1ccc(-n2ncc(C(=O)NC3CC3)c2C2CCN(C(=O)OC(C)(C)C)CC2)c(C)c1`, for which the Potency result was “inactive”.
